This is part of a sample that, as a whole, favours compounds with a hit. Of some 79,000 tested, about 15% had one in any assay. Cut-off read from the data, not from the text of the source: active = growth inhibition above about 70%; inactive = the rest.
Assays:
[1] = NCI Yeast Anticancer Drug Screen. Data for the rad50 strain (AID 155);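 note: 0% = growth of vehicle-only cultures of the same strain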; conditions: S. cerevisiae rad50 strain growth inhibition; at 50.0 µM; active compounds read high
How it was run: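 Vehicle-treated cultures provide the reference for the growth inhibition reported for compound-exposed, repair-deficient yeast.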

[2] = NCI Yeast Anticancer Drug Screen. Data for the mec2-1 strain (AID 157); conditions: S. cerevisiae mec2-1 strain, at 50.0 µM, active compounds read high
How it was run: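 mec2-1 yeast strain, carrying an alteration in DNA damage repair or cell cycle control, was exposed to compounds; growth inhibition was measured relative to vehicle-treated controls.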

[3] = NCI Yeast Anticancer Drug Screen. Data for the sgs1 mgt1 strain (AID 161);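 note: 0% = growth of cultures given vehicle only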; conditions: S. cerevisiae sgs1 mgt1 strain, at 50.0 µM, active compounds read high
How it was run: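 This yeast growth screen uses a strain with defined DNA-repair lesions; compound-treated growth is compared with vehicle-treated growth.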

[4] = NCI Yeast Anticancer Drug Screen. Data for the cln2 rad14 strain (AID 165);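 note: 0% = growth equal to vehicle treated cultures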; conditions: S. cerevisiae cln2 rad14 strain, at 50.0 µM, active compounds read high
How it was run: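 Yeast carrying cln2 and rad14 alterations (cell cycle control and DNA damage repair) were exposed to compounds. Growth inhibition was measured against vehicle-treated controls.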

[5] = NCI Yeast Anticancer Drug Screen. Data for the bub3 strain (AID 167); conditions: S. cerevisiae bub3 mutant strain, at 50.0 µM, active compounds read high
How it was run: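 Mutant yeast screening strain plus compound; vehicle-treated cultures serve as the 0% inhibition reference.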

[6] = NCI Yeast Anticancer Drug Screen. Data for the mlh1 rad18 strain (AID 175); conditions: S. cerevisiae mlh1 rad18 strain growth inhibition; at 50.0 µM; active compounds read high
How it was run: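 Growth inhibition of the yeast strain was measured after compound exposure and expressed relative to vehicle-treated controls. The strain carries defined defects in DNA damage repair.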

Measured: growth inhibition

CC(=O)c1sc(Nc2ccc(S(=O)(=O)Nc3nc(C)cc(C)n3)cc2)nc1C
inactive: [1] 15.6% | [2] -0.75% | [3] 8.9% | [4] 31.3% | [5] -11.7% | [6] -10.1%

N#CCCN1C(=O)C2(CCC#N)CCCCC2(O)N=C1c1ccccc1 (stereo unspecified)
inactive: [1] -7.35% | [2] 6.15% | [3] 16.5% | [4] -0.5% | [5] 15.2% | [6] 7.7%

C#[N+]CCOP(=O)(OCC1OC(n2cc(C)c(=O)[nH]c2=O)CC1N=[N+]=[N-])O[C@H]1CC[C@@]2(C)C(=CC[C@H]3[C@@H]4CC[C@H](C(C)CCCC(C)C)[C@@]4(C)CC[C@@H]32)C1 (stereo partly specified)
inactive: [1] -18.8% | [2] -30.1% | [3] -24.6% | [4] 3.05% | [5] -0.35% | [6] -17.4%

CC(C)(C)N=c1n(C(C)(C)C)oc(=O)n1C(C)(C)C
inactive: [1] -11.8% | [2] -34% | [3] -25.1% | [4] -2.95% | [5] -27.9% | [6] -11.9%

CCCc1nc2c([nH]1)c(=O)n(C)c(=O)n2C
inactive: [1] 22.6% | [2] -14.3% | [3] 3.5% | [4] 9.85% | [5] -21.1% | [6] 22.6%

Cc1ccc2c(c1)C(O)(CC(=O)c1ccccc1)C(=O)N2 (stereo unspecified)
inactive: [1] 35.4% | [2] 0.55% | [3] 7% | [4] -47.9% | [5] -6.6% | [6] 1.35%

O=c1c2ccccc2n2c(-c3ccc(O)cc3)nnc2n1-c1ccccc1
inactive: [1] -30.3% | [2] -17.1% | [3] 4.4% | [4] 7.75% | [5] 1.5% | [6] -14.8%

ClC(c1ccccc1)c1cccc2ccccc12 (stereo unspecified)
inactive: [1] 30.6% | [2] -2.45% | [3] 7.7% | [4] 21.5% | [5] 11.8% | [6] 41.6%

O=C(c1ccccc1)c1ccc(N2CCOCC2)cc1
inactive: [1] -29.4% | [2] -44.9% | [3] 24.4% | [4] 4.75% | [5] -7.85% | [6] -5.7%

COc1cc(CCl)c(OC)cc1Cl
inactive: [1] 8.6% | [2] 0.9% | [3] -1.4% | [4] -35.6% | [5] 13.6% | [6] -28.4%

CC(C)(CCCOc1ccccc1)/C(=N/O)c1ccccc1
inactive: [1] 14.1% | [2] 5.6% | [3] -14.9% | [4] 21.6% | [5] 11.6% | [6] -14.5%

c1coc(C2SCSCS2)c1
inactive: [1] 0.35% | [2] 5.8% | [3] -6.7% | [4] -13.5% | [5] -8.2% | [6] -4.2%

NC(=O)NC(=O)c1ccco1
inactive: [1] 52.7% | [2] -1.55% | [3] 28.9% | [4] 17.1% | [5] -1.3% | [6] 16%

Oc1ccc(NCc2ccccc2)cc1
inactive: [1] 32.9% | [2] 8.45% | [3] 16.9% | [4] -3.15% | [5] 21.6% | [6] 16.9%

CCOC(CN=Cc1cccc2ccccc12)OCC
inactive: [1] -26.4% | [2] -1.4% | [3] -11.8% | [4] 46.7% | [5] -3.55% | [6] 18.6%

Nc1cc([N+](=O)[O-])ccc1-c1ccc([N+](=O)[O-])cc1
inactive: [1] 3.25% | [2] -2.2% | [3] 8.1% | [4] 10.2% | [5] 15.2% | [6] -8.85%

COc1cc(Cl)ccc1NC(=O)Oc1ccc(C=O)cc1OC
inactive: [1] 3.8% | [2] 10.2% | [3] 6.75% | [4] 9.85% | [5] 17.9% | [6] 10.8%

CC(C)=Cc1cc(-c2cc(C=C(C)C)on2)no1
inactive: [1] 8.1% | [2] -7.05% | [3] 3.85% | [4] 1.15% | [5] -8% | [6] 4%

O=C(O)COc1c(Cl)cc(Cl)c2cccnc12
inactive: [1] 28.9% | [2] -3.85% | [3] -15.7% | [4] -16.9% | [5] -63.2% | [6] -4.45%

O=c1[nH]c2nc3ccccc3c(=O)n2/c1=C/c1ccc(O)cc1
inactive: [1] 9.6% | [2] 2.3% | [3] -12% | [4] 8.95% | [5] 7.3% | [6] -19.8%

CCOc1cc2c(cc1O)CC[C@@H]1[C@@H]2CC[C@]2(C)C(N)CC[C@@H]12 (stereo partly specified)
inactive: [1] -0.95% | [2] 5.85% | [3] -18.2% | [4] -33.1% | [5] -20.1% | [6] -8.8%

CCOC(=O)c1nc(-c2ccccc2)c(-c2ccccc2)c(-c2ccccc2)c1C
inactive: [1] -24.6% | [2] -2.55% | [3] 10.2% | [4] -36.9% | [5] -0.6% | [6] -4.85%

O=C(O)c1ccc(C(=O)c2ccc(Cl)cc2)cc1
inactive: [1] 31.9% | [2] 44.5% | [3] 42.4% | [4] -6.35% | [5] 13.6% | [6] 34.6%

Brc1cc(Br)cc(-c2nnc(-c3ccc4ccccc4c3)o2)c1
inactive: [1] -3.5% | [2] -20.8% | [3] -2.45% | [4] 3.25% | [5] 3% | [6] 4.55%

N#CCCN(CCC#N)c1ccc(C=Nc2ccc(F)cc2)cc1
inactive: [1] 20% | [2] 9.65% | [3] 11.9% | [4] 15.8% | [5] 18.5% | [6] 45.2%

CC1CC(C#N)=C(NC#N)NC1=O (stereo unspecified)
inactive: [1] -0.5% | [2] 12.4% | [3] 19.2% | [4] 5.55% | [5] -0.75% | [6] 9.4%

Cc1cc(C)c([N+](=O)[O-])c(N)n1
inactive: [1] 8.45% | [2] -6.6% | [3] -5.85% | [4] -52% | [5] 1.2% | [6] -12.1%

CCOC(=O)COc1cc2c(cc1Cc1ccc(OC)cc1)OCO2
inactive: [1] -5.4% | [2] -7.45% | [3] 5.45% | [4] 6.2% | [5] 39.4% | [6] 11.7%

CC1(c2ccccc2)CCN(C2CC2)CO1 (stereo unspecified)
inactive: [1] 34.6% | [2] 15.2% | [3] 51.6% | [4] 45.2% | [5] 48.5% | [6] -52%

NC(=O)C1=NNc2ccccc2C(=O)N1c1ccccc1
inactive: [1] 8.3% | [2] -10.2% | [3] -20.1% | [4] 9.9% | [5] 6.9% | [6] 2.55%

CCOC(=O)C(=CNc1ccc(S(N)(=O)=O)cc1)C(=O)OCC
inactive: [1] 13.7% | [2] 7.95% | [3] -31.1% | [4] 5.6% | [5] -14% | [6] -26.2%

Cc1ccc(-n2c(=O)nc([O-])[n+]3ccccc23)cc1
inactive: [1] -2.85% | [2] -6.85% | [3] -7.95% | [4] -24.8% | [5] -3.75% | [6] 6.65%

CC(=O)Nc1cc2ccccc2c(Br)n1
inactive: [1] -14.9% | [2] 6.55% | [3] -4.65% | [4] -13.1% | [5] -9.95% | [6] -6.15%

CC1=C(C(=O)NCc2ccccc2)C(c2ccc(Cl)c(Cl)c2)C(C(=O)NCc2ccccc2)=C(C)N1
inactive: [1] -10.9% | [2] 12.2% | [3] -21.1% | [4] 21.2% | [5] -12.4% | [6] -18.9%

O=[N+]([O-])c1cccc(CC(=S)N2CCOCC2)c1
inactive: [1] 14.4% | [2] -3.8% | [3] -8.9% | [4] -39.8% | [5] -2.3% | [6] 6.6%

CC(C)=NOCCC#N
inactive: [1] 22.5% | [2] -0.05% | [3] -4.8% | [4] -16.6% | [5] 8.35% | [6] -14.3%

Cn1cc(C2(C)CC(C)(C)c3c2n(C)c2ccccc32)c2ccccc21 (stereo unspecified)
inactive: [1] 0.3% | [2] -16.1% | [3] -12.2% | [4] 7.15% | [5] -17.9% | [6] 2.95%

CC(=O)OC(OC(C)=O)c1cccc2ccccc12
inactive: [1] 3.05% | [2] -9.3% | [3] -5.8% | [4] -15.9% | [5] 16.9% | [6] -3.9%

CC(C)N(C(=O)/C=C/C(=O)N(C(C)C)C(C)C)C(C)C
inactive: [1] 3.7% | [2] 27.1% | [3] -1.7% | [4] -2.05% | [5] 18.8% | [6] -9.6%

CCOC(=O)NCC(C)(C)C
inactive: [1] -2.4% | [2] 10.9% | [3] 6.5% | [4] -0.65% | [5] -7.9% | [6] 35.4%

CC12CCC(C/C1=N\NC(N)=O)C2(C)C (stereo unspecified)
inactive: [1] 4.2% | [2] -16.6% | [3] -18.2% | [4] 2.55% | [5] -19.9% | [6] -1.45%

— PubChem BioAssay (NCI)
